Test results taken from PubChem BioAssay.
Values without a mark were called inactive. Activity calls are given as the source filed them.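 The calls were made as follows: active = thallium flux through the channel raised or lowered by more than 3 SD from vehicle-only wells, actives on both sides; inactive = the rest.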

Tests used:
Experiment in all cases: modulators of BK channel variants, profiling panel, selectivity assay, cell-based, U2OS BacMam, thallium flux, beta subunits (AID 1259406);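 also: initial slope of Thallos dye fluorescence rise after thallium is added; log ratio against the mean of 0.3% DMSO vehicle wells on the same plate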
F380Y = details: at 30 µM
F380Y/beta1 = details: at 30 µM
F380Y/beta2Delta = details: at 30 µM
F380Y/beta4 = details: at 30 µM
[1] = molecular target: Calcium-activated potassium channel subunit alpha-1 (Homo sapiens) + Leucine-rich repeat-containing protein 26 (Homo sapiens) (UniProt Q12791+Q2I0M4); details: F380Y/Slo1WT/gamma1, at 30 µM
Calcium-activated potassium channel subunit alpha-1 (Homo sapiens) + Leucine-rich repeat-containing protein 26 (Homo sapiens), sequence (Q2I0M4 whole entry, looked up, one chain of several): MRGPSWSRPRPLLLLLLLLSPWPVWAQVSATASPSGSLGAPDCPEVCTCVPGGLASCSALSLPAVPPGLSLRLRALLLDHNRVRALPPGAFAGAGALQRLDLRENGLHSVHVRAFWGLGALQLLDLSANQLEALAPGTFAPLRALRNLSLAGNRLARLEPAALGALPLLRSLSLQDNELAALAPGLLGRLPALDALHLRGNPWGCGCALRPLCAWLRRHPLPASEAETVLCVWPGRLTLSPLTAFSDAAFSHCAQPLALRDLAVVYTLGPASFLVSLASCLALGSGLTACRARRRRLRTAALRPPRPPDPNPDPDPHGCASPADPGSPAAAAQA

R275C = details: at 30 µM
R275C/beta1 = details: at 30 µM
R275C/beta2Delta = details: at 30 µM
R275C/beta4 = details: at 30 µM
R275C/Slo1WT/beta2 = details: at 30 µM

Row | Structure (SMILES) | log fold change Tl+ flux (F380Y) | log fold change Tl+ flux (F380Y/beta1) | log fold change Tl+ flux (F380Y/beta2Delta) | log fold change Tl+ flux (F380Y/beta4) | log fold change Tl+ flux [1] | log fold change Tl+ flux (R275C) | log fold change Tl+ flux (R275C/beta1) | log fold change Tl+ flux (R275C/beta2Delta) | log fold change Tl+ flux (R275C/beta4) | log fold change Tl+ flux (R275C/Slo1WT/beta2)
1 | FC(F)(F)COc1ccc(-c2nnc(SCc3ccccc3C(F)(F)F)o2)cn1 | 0.00456 | -0.0223 | -0.0257 | -0.0497 | -0.0179 | -0.0108 | 0.0313 | -0.0204 | 0.0273 | 0.0157
2 | COc1cc(CCC(C)NC(=O)c2ccc(C)cc2)ccc1OC(=O)c1ccc(C)cc1 (stereo not given) | -0.0917 | -0.0646 | -0.0421 | -0.23 (active) | -0.115 (active) | -0.0349 | -0.0935 | -0.0312 | -0.0233 | 0.00819
3 | O=C(c1ccc(-c2cccs2)s1)c1ccc(F)cc1F | -0.00876 | 0.022 | 0.0129 | 0.0546 | 0.0119 | -0.00813 | 0.00849 | 0.0495 | -0.00599 | 0.0293
4 | CN1c2ccsc2C(=O)C(=NNc2cccc(C(F)(F)F)c2)S1(=O)=O | -0.0122 | 0.00552 | 0.00348 | 0.0228 | -0.0208 | -0.00855 | 0.0113 | 0.00493 | -0.00494 | -0.0248
5 | CN(C)C=Nc1cc(Cl)c(-n2cccc2)cc1Oc1ccc(Cl)cc1 | 0.0245 | 0.0128 | -0.0305 | -0.016 | 0.0223 | -0.0532 | -0.0556 | -0.0155 | -0.0061 | -0.0144
6 | Cc1c(C)c(C)c(C(=O)c2ccccc2C(=O)NN)c(C)c1C | 0.0326 | 0.0715 | 0.00841 | 0.0586 | 0.0596 | 0.02 | 0.144 (active) | 0.0153 | 0.0879 (active) | 0.00811
7 | Clc1cc(Cl)cc(Nc2ncnc(-n3cccc3)n2)c1 | 0.0686 | 0.0545 | 0.0354 | 0.0368 | 0.0181 | 0.00673 | 0.00955 | 0.0395 | -0.0107 | -0.0692
8 | NC(=NC(=O)c1cccs1)c1cccs1 | 0.00622 | 0.0573 | 0.0445 | 0.0177 | 0.0217 | 0.0451 | 0.0586 | 0.0615 | 0.0555 | 0.0314
9 | CCSc1n[nH]c(=S)s1 | -0.0724 | 0.0129 | 0.00494 | 0.00824 | -0.0169 | 0.0305 | -0.0034 | 0.0134 | 0.0178 | 0.00702
10 | Cc1ncc(CSc2nc(C(C)(C)C)cs2)c(CO)c1O | -0.0128 | -0.0261 | -0.035 | -0.0366 | -0.0352 | -0.0209 | -0.00193 | 0.0196 | 0.00379 | -0.00882
11 | O=S(=O)(CCN1CCN(Cc2ccccc2)CC1)c1ccc(F)cc1 | -0.000988 | 0.0135 | 0.0237 | 0.0241 | 0.000113 | 0.0486 | 0.0249 | 0.00728 | 0.0441 | -0.0289
12 | COc1ccc(Oc2ccc([N+](=O)[O-])cc2C2=NC(=CN(C)C)C(=O)O2)cc1 | -0.0336 | -0.0257 | -0.0604 | -0.00321 | -0.0547 | -0.0108 | -0.015 | -0.0321 | -0.00628 | -0.0407
13 | CCOC(=O)CN(C=NC#N)c1ccc(OC)cc1 | -0.0235 | 0.0113 | -0.0114 | 0.0329 | 0.0663 | 0.0146 | -0.0574 | -0.0152 | -0.00948 | 0.0303
14 | CC(C)n1c(SCC(=O)c2ccccc2)nc2cc(Cl)ccc21 | -0.0377 | -0.0145 | -0.0247 | -0.709 (active) | -1.05 (active) | -0.667 (active) | -0.35 (active) | -0.0838 (active) | -0.0424 | -0.173 (active)
15 | COC(=O)c1cc(C)nc(Sc2n[nH]c(-c3cc(Cl)cc(Cl)c3)n2)n1 | -0.0391 | 0.0897 (active) | 0.0312 | 0.046 | 0.044 | 0.00719 | 0.0447 | 0.0581 | 0.0071 | 0.059
16 | CCSc1ccc(-c2noc(C(C)(C)C)n2)cn1 | 0.0439 | 0.0323 | -0.00176 | 0.0153 | -0.00182 | 0.0189 | 0.0241 | -0.0201 | 0.031 | -0.00966
17 | CCOC(=O)c1cnc(C(F)(F)F)nc1NN=Cc1c(Cl)cccc1Cl | -0.0741 | 0.0122 | -0.0116 | 0.00688 | -0.0599 | -0.0944 (active) | -0.124 (active) | -0.0798 | -0.0487 | -0.0141
18 | Cc1ccc(-c2nc(N=CNOC(=O)c3ccc([N+](=O)[O-])cc3)sc2C)cc1Cl | 0.0323 | 0.126 (active) | 0.0425 | 0.147 (active) | 0.102 | 0.00635 | 0.0986 | 0.13 (active) | 0.142 (active) | 0.0243
19 | C#CC1(NC(=O)c2ccc(-c3ccc(CC)cc3)cc2)CCCCC1 | 0.0109 | 0.0082 | 0.0141 | 0.0366 | 0.047 | 0.0116 | -0.0162 | -0.00151 | 0.0306 | -0.00603
20 | COC(=O)C=C1NCC(O)CNC1=O (stereo not given) | -0.00633 | -0.0361 | 0.00999 | -0.025 | -0.0336 | 0.0119 | -0.0456 | 0.0117 | -2.9e-05 | 0.0313
21 | FC(F)(F)c1ccc(-c2csc(C3(c4ccc(Cl)cc4Cl)CC3)n2)cc1 | -0.0289 | 0.000911 | 0.0443 | -0.0216 | 0.0176 | -0.00802 | 0.0119 | -0.00666 | 0.0455 | -0.0337
22 | Cc1ccc(C)n1N(C)c1ccc([N+](=O)[O-])cn1 | -0.186 (active) | -0.0343 | -0.0717 | 0.0203 | -0.0125 | -0.0076 | -0.0949 | -0.0509 | 0.0498 | 0.00416
23 | Cc1cccc(N=Cc2cc(Cl)cc(Cl)c2O)c1C | 0.049 | 0.0694 | 0.0737 | 0.0885 | 0.078 | 0.0221 | 0.0155 | 0.0671 | 0.00158 | -0.00626
24 | Cc1nc(C)c(C(=O)O)c(-c2ccsc2)c1C(=O)O | 0.00149 | 0.0257 | -0.0103 | 0.0238 | 0.0233 | 0.0307 | 0.0388 | -0.00263 | 0.00868 | 0.0152
25 | O=C(Nc1csc(Cc2c(Cl)cccc2Cl)n1)NN1CCOCC1 | 0.0786 | 0.0031 | 0.0515 | 0.11 (active) | -0.0174 | -0.0115 | 0.0073 | 0.0159 | 0.00549 | -0.0281
26 | Oc1c(Cl)c(Cl)c(Cl)c2ccccc12 | 0.503 (active) | 0.627 (active) | 0.473 (active) | 0.484 (active) | 0.395 (active) | 0.519 (active) | 0.527 (active) | 0.304 (active) | 0.702 (active) | 0.141 (active)
